Data on 54 compounds can be found in ChEMBL document CHEMBL3988442, “University of Dundee, Small-Polar-MMV Screening Library” (2021).

Hit rate of the full screen: of about 38,000 compounds, about 1,200 (3.2%) showed an effect of 50% or more. The median lay at about -58%. The sample holds strong results, similar compounds and a random draw of the others, so the mix is not that of the screen.

The experiment deals with Plasmodium falciparum. Nature of the experiment: Calibr Malaria Delayed Death Assay SOP. The format is functional, organism-based. Also on record: scale not given: in the data most compounds retested in dose-response had high values. The conditions noted are these: concentration 4.99e-06 (unit not given; other assays of the set use mol/L).
Consider `O=C(Nc1cccc(OCc2ccc(F)cc2)c1)C1COCCO1` (centres undefined), for which the “Percent Effect” value is -50.82%.
Turning to `CN(C)[C@H]1CCN(c2ccnc(C(=O)NCc3ccco3)c2)C1`, the “Percent Effect” value is reported as -104.8%.
Take `CC(C)(C(=O)NCC1CCN(Cc2cccnc2)C1)c1ccccc1` (centres undefined): the “Percent Effect” value came to 51.87%.
As for `COc1ccc(S(=O)(=O)NCC(c2cccn2C)N(C)C)cc1F` (centres undefined), the “Percent Effect” value is reported as -0.0752%.
For `CC(=O)Nc1ccc(CNCC(O)c2ccc(C)cc2)cc1` (centres undefined), the “Percent Effect” value is on record as -93.75%.
In the case of `CC(=O)N1[C@H](Cn2cncn2)C[C@@H]2CN(CC3CC3)CC[C@@H]21.O=C(O)C(F)(F)F`, the “Percent Effect” value is -11.44%.
For the compound `COc1ccc(C(C)NC(=O)NCCc2ccc(C)nc2)c(OC)c1` (centres undefined), the “Percent Effect” value is reported as -63.03%.
Turning to `COCCN(CC1CCCN(C2Cc3ccccc3C2)C1)C(=O)CO` (centres undefined), the “Percent Effect” value is 58.68%.
Regarding `CC(C)C[C@H](NC(=O)Cn1ccc2c(Cl)cccc21)C(=O)O`, the “Percent Effect” value is -50.44%.
Take `Cc1ccc(C)c(OC2CCN(C(=O)NCC(=O)N3CCCC3)CC2)c1`: the “Percent Effect” value is -83.87%.
With `CC(C)Nc1ncnc2c1CCN(Cc1nccn1C)CC2.O=C(O)C(F)(F)F.O=C(O)C(F)(F)F` the figure was -41.64%; with `COC(=O)CCC(=O)N1CCC2(CN(Cc3ccccc3)C2)C1`, -61.64%; with `CNC(=O)CCN(C)CC1(c2ccc(Br)cc2)CC1`, 86.7%.
`Cc1n[nH]c(C)c1CNc1nc(-c2ccco2)nc2c1CCNCC2`: the “Percent Effect” value was 17%.
With `Cn1nc(CN2CCCN(C3CCCC3)CC2)c2c(Cl)cccc21` the figure was 68.46%; with `CCN1CCn2c(C)cnc2C12CCN(C(=O)Cc1ccccc1)CC2.O=C(O)C(F)(F)F.O=C(O)C(F)(F)F`, -58.2%.
For `CCCOC1CCCN(c2nc(COC)nc3c2cnn3C)C1` (centres undefined), the “Percent Effect” value is -157.4%.
Take `O=C(CCc1ccccn1)NC1CCCN(C2Cc3ccccc3C2)C1` (centres undefined): the “Percent Effect” value came out at 9.867%.
As for `CC(NCC1CCN(CCO)CC1)c1ccc(F)c(Cl)c1` (centres undefined), the “Percent Effect” value is reported as 83.31%.
`Cc1cn2c(n1)C(CNCc1cccc3c1OCO3)CCC2` (centres undefined): the “Percent Effect” value was 81.04%.
With `CC(=O)c1cccc(S(=O)(=O)NCCNC(=O)c2snnc2C)c1` the figure was -10.04%; with `CC(C)[C@@H]1CN(Cc2ccsc2)C[C@H]1NS(=O)(=O)N(C)C`, 65.02%.
In the case of `CCS(=O)(=O)N1CCCn2nnc(CNC(C)=O)c2C1`, the “Percent Effect” value is recorded as -63.27%.
The value for `c1cncc(-c2nc(C3CC3)ncc2-c2ccnc(N3CCCC3)n2)c1` was -168.7%.
The value for `CN(C)CCN1C[C@@H]2CN(c3ccccc3)C[C@@H]2C1=O.O=C(O)C(F)(F)F` was -48.1%.
As for `Cc1n[nH]c(C)c1-c1cc(-c2cc[nH]c2)nc(N)c1C#N`, the “Percent Effect” value is on record as -97.75%.
As to `CN(C)CCNC(=O)C1Cc2nc(-c3ccccc3)sc2N1CC1CC1.O=C(O)C(F)(F)F` (centres undefined), the “Percent Effect” value came to 89.72%.
As for `CCC(=O)NC(c1cccnc1)c1cc(C)ccc1C` (centres undefined), the “Percent Effect” value is listed as -105.8%.
On to `Cc1ccc(CN2CCC3(CCCN(S(C)(=O)=O)C3)C2)o1` (centres undefined), for which the “Percent Effect” value is on record as -70.82%.
The value for `CCSCc1cccc(NCc2cccnc2)c1` was -120.6%.
Regarding `CCN(CC)C(CNCc1ccc(O)cc1)c1ccco1` (centres undefined), the “Percent Effect” value is 37.38%.
Turning to `CCc1cccc2cc(CNCCCN3CCOCC3)c(=O)[nH]c12`, the “Percent Effect” value is -14.92%.
The value for `OC1(CNC2CCN(c3ccccn3)CC2)CCc2ccccc21` (centres undefined) was 27.14%; that for `COc1ccc(Cn2c(Cc3c(C)n[nH]c3C)n[nH]c2=O)cc1` was -40.64%; that for `Cc1nc(CN2CCCn3c(nc(Cn4cncn4)cc3=O)C2)cs1.O=C(O)C(F)(F)F` was -37.93%.
Consider `Cc1ccc(CN2CCC3(CCN(Cc4ccncc4)CC3)CC2)cc1`, for which the “Percent Effect” value is given as 77.61%.
On to `COCCC1(CNC(=O)Nc2ccc(-n3nccn3)cc2)CCC1`, for which the “Percent Effect” value is -17.2%.
With `COc1cc(C(=O)NCCCO)cc2occc12` the figure was -87.71%; with `CC[C@]12CN3C[C@](CC)(CN(C1)C3c1[nH]c(=O)[nH]c(=O)c1C)C2=O` (some centres undefined), -91.51%; with `Cc1cccc(C(=O)N(C)C2CCN(c3ccccn3)CC2)c1C`, -82.1%.
The value for `CC1CCN(CCCNC(=O)c2ccc(N(C)S(C)(=O)=O)cc2Cl)CC1` was -35.22%; that for `COc1ccc(CNC(C)c2cccc(Cl)c2)c(OC)c1OC` (centres undefined) was 42.06%.
Turning to `Cc1ccc2c(n1)N(CCn1cccn1)CCN(S(C)(=O)=O)C2.O=C(O)C(F)(F)F`, the “Percent Effect” value is given as -106%.
For the compound `Cc1cnn(C2CN(CC(O)c3ccc(F)cc3)C2)c1` (centres undefined), the “Percent Effect” value is 56.46%.
`COc1ccccc1S(=O)(=O)Nc1cnc(O)cc1C`: the “Percent Effect” value was found to be -22.04%.
For `Cc1ccc(N(C)C2CCN(C(=O)CCc3ccco3)CC2)nn1`, the “Percent Effect” value was -48.98%.
With `CC(=O)N1CCCN(Cc2ccon2)c2ccccc21` the figure was -25.97%; with `COc1ccc(OC)c(C(C)NS(=O)(=O)c2cn(C)nc2C)c1` (centres undefined), -72.91%.
With `Cc1oc(-c2nc(C#N)c(NC(C)C)o2)cc1S(=O)(=O)N1CCCC1`, the “Percent Effect” value is listed as -121.8%.
Consider `CC(C)S(=O)(=O)CCN1CCc2c(ncn2C2CC2)C1`, for which the “Percent Effect” value worked out at -95.89%.
For `COc1ccc(Cn2cc(C(=O)N(C)Cc3ccon3)nn2)cc1`, the “Percent Effect” value is given as -118.5%.
`CCCc1cc(=O)[nH]c(SCc2ccccn2)n1`: the “Percent Effect” value was -130.6%.
Turning to `Cc1ncsc1CN1C[C@@H]2CCCO[C@@H]2[C@H](Nc2ccccn2)C1.O=C(O)C(F)(F)F.O=C(O)C(F)(F)F`, the “Percent Effect” value is on record as -27.39%.
With `CC(=O)Nc1nc(C2CCN(C(=O)c3ccncc3)CC2)cs1` the figure was 10.73%.
